The values below come from PubChem BioAssay (NCI).

The structures appear in SMILES notation. About 79,000 compounds went through this panel and 15% of them were active in at least one assay; those are over-represented in the sample as a whole. Unmarked numbers belong to inactive results. Activity calls are given as the source filed them. No stated cut-off is given here; in the data, active means growth inhibition above about 70%; inactive means the rest.

A short description of experiment [1]: NCI Yeast Anticancer Drug Screen. Data for the rad50 strain (AID 155).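 Further: 0% = growth of vehicle-only cultures of the same strain.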 The settings on record: S. cerevisiae rad50 strain growth inhibition, stronger effect = higher value. The procedure, abridged:
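Genetically altered yeast (DNA repair pathway); compound treatment; growth inhibition vs vehicle ctrl.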

Experiment [2] is described as follows: NCI Yeast Anticancer Drug Screen. Data for the mec2-1 strain (AID 157). The settings on record: S. cerevisiae mec2-1 strain, stronger effect = higher value. The procedure, abridged:
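mec2-1 yeast strain, carrying an alteration in DNA damage repair or cell cycle control, was exposed to compounds; growth inhibition was measured relative to vehicle-treated controls.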

Experiment [3] in a line: NCI Yeast Anticancer Drug Screen. Data for the sgs1 mgt1 strain (AID 161).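 Further: 0% = growth of cultures given vehicle only.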 The settings on record: S. cerevisiae sgs1 mgt1 strain, stronger effect = higher value. The procedure, abridged:
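Growth of a repair-deficient yeast mutant was monitored after compound treatment and expressed as inhibition relative to vehicle-treated cultures.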

Experiment [4] can be described thus: NCI Yeast Anticancer Drug Screen. Data for the cln2 rad14 strain (AID 165).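 Further: 0% = growth equal to vehicle treated cultures.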 Conditions: S. cerevisiae cln2 rad14 strain, stronger effect = higher value. A digest of the protocol:
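Yeast carrying cln2 and rad14 alterations (cell cycle control and DNA damage repair) were exposed to compounds. Growth inhibition was measured against vehicle-treated controls.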

The nature of experiment [5]: NCI Yeast Anticancer Drug Screen. Data for the bub3 strain (AID 167). The settings on record: S. cerevisiae bub3 mutant strain, stronger effect = higher value. The procedure, abridged:
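Yeast carrying a defined mutation is treated with each compound, and growth is compared with that of vehicle-exposed cells to give inhibition.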

Experiment [6] can be described thus: NCI Yeast Anticancer Drug Screen. Data for the mlh1 rad18 strain (AID 175). The settings on record: S. cerevisiae mlh1 rad18 strain growth inhibition, stronger effect = higher value. The procedure, abridged: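 Growth inhibition of the yeast strain was measured after compound exposure and expressed relative to vehicle-treated controls. The strain carries defined defects in DNA damage repair.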

Where [7] appears, read: at 5.0 µM (retest, dose inferred, filed as 0.5).
The mark [8] stands for this setting: at 50.0 µM (retest, dose inferred, filed as 5.0).

In the case of `CCC/C=C1/OC(=O)C2=C[C@H]3CC[C@]21[C@]1(OC(=O)C2=C1CCC=C2)[C@H]3CCC`, the growth inhibition in experiment [1] (setting [7]) is 0%; in experiment [1] (setting [8]), 96% (active); in experiment [1] (at 50.0 µM), 88.2% (active); in experiment [2] (setting [7]), 14%; in experiment [2] (setting [8]), 97% (active); in experiment [2] (at 50.0 µM), 88.9% (active). Further, the growth inhibition is 17% in experiment [3] (setting [7]); 96% (active) in experiment [3] (setting [8]); 87.8% (active) in experiment [3] (at 50.0 µM); -6% in experiment [4] (setting [7]); 96% (active) in experiment [4] (setting [8]); 86.9% (active) in experiment [4] (at 50.0 µM). In addition, the growth inhibition in experiment [5] (setting [7]) was 2%; in experiment [5] (setting [8]) it was 93% (active); in experiment [5] (at 50.0 µM), 88.3% (active); in experiment [6] (setting [7]) it was 14%; in experiment [6] (setting [8]), 95% (active); in experiment [6] (at 50.0 µM) it was 90.5% (active).
Turning to `CNc1c(C(=O)Nc2ccccc2)c(=O)n(C)c(=O)n1C`, the growth inhibition was 99% (active) in experiment [1] (setting [7]); 99% (active) in experiment [1] (setting [8]); 62.9% in experiment [1] (at 50.0 µM); 100% (active) in experiment [2] (setting [7]); 99% (active) in experiment [2] (setting [8]); 81% (active) in experiment [2] (at 50.0 µM). For the same compound, the growth inhibition in experiment [3] (setting [7]) was 99% (active); in experiment [3] (setting [8]) it was 99% (active); in experiment [3] (at 50.0 µM) it was 32.8%; in experiment [4] (setting [7]), 99% (active); in experiment [4] (setting [8]) it was 99% (active); in experiment [4] (at 50.0 µM) it was 2.3%. The growth inhibition in experiment [5] (setting [7]) was 99% (active); in experiment [5] (setting [8]), 99% (active); in experiment [5] (at 50.0 µM) it was 90.8% (active); in experiment [6] (setting [7]) it was 99% (active); in experiment [6] (setting [8]), 99% (active); in experiment [6] (at 50.0 µM), 74.5% (active).
With `COc1cc(C2OC(=O)c3ccccc3S2)ccc1O` (stereo not given), the growth inhibition is 8% in experiment [1] (setting [7]); 92% (active) in experiment [1] (setting [8]); 98.7% (active) in experiment [1] (at 50.0 µM); 12% in experiment [2] (setting [7]); 98% (active) in experiment [2] (setting [8]); 98.6% (active) in experiment [2] (at 50.0 µM). Also, the growth inhibition in experiment [3] (setting [7]) is -4%; in experiment [3] (setting [8]), 74% (active); in experiment [3] (at 50.0 µM) it was 71.6% (active); in experiment [4] (setting [7]) it was 7%; in experiment [4] (setting [8]) it was 76% (active); in experiment [4] (at 50.0 µM), 96% (active). Besides, the growth inhibition in experiment [5] (setting [7]) was 5%; in experiment [5] (setting [8]), 84% (active); in experiment [5] (at 50.0 µM), 95.5% (active); in experiment [6] (setting [7]) it was 13%; in experiment [6] (setting [8]) it was 98% (active); in experiment [6] (at 50.0 µM), 99.5% (active).
Consider `Cc1ccc(CC2(C(=O)O)Cc3ccc(C)cc3C2)cc1` (stereo not given), for which the growth inhibition in experiment [1] (setting [7]) is -1%; in experiment [1] (setting [8]), 100% (active); in experiment [1] (at 50.0 µM) it was 78.3% (active); in experiment [2] (setting [7]), -12%; in experiment [2] (setting [8]), 100% (active); in experiment [2] (at 50.0 µM), 86.3% (active). The growth inhibition in experiment [3] (setting [7]) was -10%; in experiment [3] (setting [8]), 100% (active); in experiment [3] (at 50.0 µM), 89.3% (active); in experiment [4] (setting [7]) it was 1%; in experiment [4] (setting [8]) it was 100% (active); in experiment [4] (at 50.0 µM), 91.2% (active). In addition, the growth inhibition is 6% in experiment [5] (setting [7]); 100% (active) in experiment [5] (setting [8]); 91% (active) in experiment [5] (at 50.0 µM); 5% in experiment [6] (setting [7]); 99% (active) in experiment [6] (setting [8]); 92.3% (active) in experiment [6] (at 50.0 µM).
For the compound `O=[N+]([O-])c1cccc2c[n+](Cc3ccccc3)ccc12`, the growth inhibition is -1% in experiment [1] (setting [7]); 24% in experiment [1] (setting [8]); 41.7% in experiment [1] (at 50.0 µM); -1% in experiment [2] (setting [7]); 19% in experiment [2] (setting [8]); 1.65% in experiment [2] (at 50.0 µM). For the same compound, the growth inhibition in experiment [3] (setting [7]) was -4%; in experiment [3] (setting [8]), 18%; in experiment [3] (at 50.0 µM) it was 10.1%; in experiment [4] (setting [7]), -13%; in experiment [4] (setting [8]) it was 15%; in experiment [4] (at 50.0 µM), 38.4%. Also, the growth inhibition in experiment [5] (setting [7]) was -7%; in experiment [5] (setting [8]) it was -5%; in experiment [5] (at 50.0 µM) it was -1.05%; in experiment [6] (setting [7]), -7%; in experiment [6] (setting [8]), 12%; in experiment [6] (at 50.0 µM) it was 12.3%.
Turning to `CSc1nc(SC)c2cn(Cc3ccccc3)nc2n1`, the growth inhibition was -2% in experiment [1] (setting [7]); 94% (active) in experiment [1] (setting [8]); 55.5% in experiment [1] (at 50.0 µM); -3% in experiment [2] (setting [7]); 95% (active) in experiment [2] (setting [8]); 52.1% in experiment [2] (at 50.0 µM). For the same compound, the growth inhibition in experiment [3] (setting [7]) was -5%; in experiment [3] (setting [8]), 97% (active); in experiment [3] (at 50.0 µM), 80.7% (active); in experiment [4] (setting [7]) it was -8%; in experiment [4] (setting [8]), 85% (active); in experiment [4] (at 50.0 µM) it was 26.2%. Further, the growth inhibition in experiment [5] (setting [7]) is 4%; in experiment [5] (setting [8]) it was 92% (active); in experiment [5] (at 50.0 µM), 42.8%; in experiment [6] (setting [7]), -2%; in experiment [6] (setting [8]), 95% (active); in experiment [6] (at 50.0 µM) it was 63.8%.
As for `CCCC1(C)C(C#N)(C#N)C1(C#N)C#N`, the growth inhibition in experiment [1] (setting [7]) is 98% (active); in experiment [1] (setting [8]) it was 98% (active); in experiment [1] (at 50.0 µM), 98.5% (active); in experiment [2] (setting [7]), 96% (active); in experiment [2] (setting [8]) it was 99% (active); in experiment [2] (at 50.0 µM) it was 99.3% (active). The growth inhibition is 98% (active) in experiment [3] (setting [7]); 99% (active) in experiment [3] (setting [8]); 99.3% (active) in experiment [3] (at 50.0 µM); 99% (active) in experiment [4] (setting [7]); 99% (active) in experiment [4] (setting [8]); 99.1% (active) in experiment [4] (at 50.0 µM). The growth inhibition in experiment [5] (setting [7]) is 99% (active); in experiment [5] (setting [8]), 99% (active); in experiment [5] (at 50.0 µM), 99% (active); in experiment [6] (setting [7]), 99% (active); in experiment [6] (setting [8]), 99% (active); in experiment [6] (at 50.0 µM), 99.2% (active).
`COC(OC)(c1ccccc1)C(Br)Br`: the growth inhibition is -21% in experiment [1] (setting [7]); 50% in experiment [1] (setting [8]); 85.8% (active) in experiment [1] (at 50.0 µM); -18% in experiment [2] (setting [7]); 86% (active) in experiment [2] (setting [8]); 93.2% (active) in experiment [2] (at 50.0 µM). Further, the growth inhibition in experiment [3] (setting [7]) is -24%; in experiment [3] (setting [8]) it was 45%; in experiment [3] (at 50.0 µM), 89.3% (active); in experiment [4] (setting [7]) it was -7%; in experiment [4] (setting [8]), 41%; in experiment [4] (at 50.0 µM), 90.4% (active). Further, the growth inhibition is -25% in experiment [5] (setting [7]); 89% (active) in experiment [5] (setting [8]); 90% (active) in experiment [5] (at 50.0 µM); -12% in experiment [6] (setting [7]); 59% in experiment [6] (setting [8]); 84.8% (active) in experiment [6] (at 50.0 µM).
`CCOC(=O)/C(Cl)=C(\C)Nc1nc2c(ccc3ccccc32)s1`: the growth inhibition was 22% in experiment [1] (setting [7]); 20% in experiment [1] (setting [8]); 8.8% in experiment [1] (at 50.0 µM); 1% in experiment [2] (setting [7]); 66% in experiment [2] (setting [8]); 26.6% in experiment [2] (at 50.0 µM). Further, the growth inhibition is -8% in experiment [3] (setting [7]); 31% in experiment [3] (setting [8]); -0.75% in experiment [3] (at 50.0 µM); 15% in experiment [4] (setting [7]); 71% (active) in experiment [4] (setting [8]); 97.3% (active) in experiment [4] (at 50.0 µM). Besides, the growth inhibition in experiment [5] (setting [7]) was -4%; in experiment [5] (setting [8]) it was 94% (active); in experiment [5] (at 50.0 µM) it was 94.9% (active); in experiment [6] (setting [7]) it was 0%; in experiment [6] (setting [8]) it was 21%; in experiment [6] (at 50.0 µM), 0.6%.
For `O=C(O)C1CCc2ccc3ccccc3c2C1c1cccc2ccccc12` (stereo not given), the growth inhibition in experiment [1] (setting [7]) was 42%; in experiment [1] (setting [8]) it was 98% (active); in experiment [1] (at 50.0 µM), 98.1% (active); in experiment [2] (setting [7]) it was 36%; in experiment [2] (setting [8]) it was 98% (active); in experiment [2] (at 50.0 µM), 98% (active). For the same compound, the growth inhibition was 32% in experiment [3] (setting [7]); 98% (active) in experiment [3] (setting [8]); 97.7% (active) in experiment [3] (at 50.0 µM); 61% in experiment [4] (setting [7]); 98% (active) in experiment [4] (setting [8]); 97% (active) in experiment [4] (at 50.0 µM). Besides, the growth inhibition was 40% in experiment [5] (setting [7]); 98% (active) in experiment [5] (setting [8]); 97% (active) in experiment [5] (at 50.0 µM); 52% in experiment [6] (setting [7]); 98% (active) in experiment [6] (setting [8]); 98% (active) in experiment [6] (at 50.0 µM).
